In the library only some 3.5% were active in any assay of this set; here they are far more common.
mHTT CaM bind = disrupts binding of mutant huntingtin to calmodulin; P42858; AlphaScreen His-mHTT/GST-CaM binding, luminescence; inhibition, % at 15 µM; 3.6% of 190,000 active;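 further: 0% = both proteins with DMSO and 100% = one protein alone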
Pf apPOL inh = Pf-apPOL DNA polymerase inhibition. Recombinant Pf-apPOL, molecular beacon fluorescence, 1.5 h. inhibition, % at 10 µM. 0.25% of 210,000 active
An asterisk follows results filed as active; x = no result given. No stated cut-off is given here; in the data, active means inhibition above about 50%; inactive means the rest.

SMILES | mHTT CaM bind | Pf apPOL inh
COCOCCn1cc(CN2CCS(=O)(=O)N(Cc3ccc(-c4ccc(Cl)cc4)cc3)C(C(C)C)C2=O)nn1 (stereo unspecified) | 41.8 | -29.1
Cc1nnc(C)c2c(C)n(-c3ccc(N)cc3)c(C)c12 | 54.8* | -2.4
O=C1C(=O)N(Cc2ccc(Br)cc2)c2ccccc21 | 70.0* | -2.4
Nc1cc(C2CCN(C(=O)c3cc4ccccc4[nH]3)CC2)no1 | 35.7 | -1.9
O=C(O)c1ccccc1SCC(=NO)c1ccc([N+](=O)[O-])cc1 | x | 1.9
CC1=NN(C(=O)c2cccc(Cl)c2)C(O)(c2ccc(Cl)cc2)C1 (stereo unspecified) | 54.0* | -7.7
O=S(=O)(c1ccccc1)c1nc(Cc2ccccc2)oc1N1CCCCCC1 | 23.0 | 68.0*
CC1=C(C(=O)Nc2ccc(C)cn2)C(c2ccccc2)C2=C(CCCC2=O)N1 (stereo unspecified) | 2.0 | 50.8*
COc1cccc(NC2(c3nnnn3-c3ccccc3C)CCCC2)c1 | 1.0 | -3.2
O=C(NCc1cccc(C(F)(F)F)c1)C1CCN(c2cncnc2N2CCCC2)CC1 | 63.1* | 2.6
Cc1cc(OCC(=O)Nc2ccccc2Cl)cc(C)c1Br | -3.0 | -6.3
COc1ccc(/C=C2\CC/C(=C\c3ccc(OC)c(OC)c3)C2=O)cc1OC | 10.0 | 0.0
COc1ccc(C2CC(c3ccc(F)cc3)=NN2C(=O)CN2CCCCC2)cc1 (stereo unspecified) | 27.5 | -4.2
Cc1cccc(NC(c2ccccc2)c2ccc3ccc(C)nc3c2O)n1 (stereo unspecified) | 77.0* | -1.0
CC(=O)c1c(C(C)=O)c(C)n(-c2cc(C)c(C)cc2N)c1C | 21.8 | -11.6
CNC(=O)Nc1ccc(C2(C(=O)N3CCN(c4cccc(Cl)c4)CC3)CCC2)cc1 | 67.2* | 1.4
COc1ccc(C2=NN(C(=O)CN(C)C(C)=O)C(c3ccc(Cl)cc3)C2)cc1 (stereo unspecified) | 34.7 | -10.4
CC(C)CC1C(=O)N(Cc2cn(CCC3OCCO3)nn2)CCS(=O)(=O)N1Cc1ccc(-c2ccc(Cl)c(Cl)c2)cc1 (stereo unspecified) | 71.8* | -4.8
O=C1OC(c2ccc(Cl)cc2)=C/C1=C\c1ccccc1 | 7.0 | -18.6
N#C/C(=C\C=C\c1ccco1)c1nc2ccccc2s1 | 76.3* | -10.5
CCOc1ccc(NC(=O)c2c(NC(=O)CNCC3CCCO3)sc3c2CCC3)cc1 (stereo unspecified) | 34.6 | -3.9
CC1C=CCC2C(=O)N(c3ccc4c(c3)OCO4)C(=O)C12 (stereo unspecified) | 4.0 | -4.4
Cc1nc2c(C(=O)NCc3cccnc3)cnn2c(C)c1Cc1cccc(Br)c1 | 58.0* | -9.0
COc1cc(C2CC(=O)c3cnc(NC(=O)c4ccccc4)nc3C2)cc(OC)c1OC (stereo unspecified) | -4.0 | -1.9
Cc1ccc(CNC(=O)C2c3ccccc3CCN2C(=O)C2CC2)o1 (stereo unspecified) | 1.5 | -0.9
SMILES | mHTT CaM bind | Pf apPOL inh
Cc1ccc(F)cc1NS(=O)(=O)c1cc2n(c1)CCCNC2=O | -3.8 | 4.0
O=C(Nc1cc(Cl)cc(Cl)c1)c1ccc(F)c(S(=O)(=O)NCCc2ccccc2)c1 | 40.0 | 38.9
Cc1nc2ncccn2c1-c1csc(Nc2ccccn2)n1 | 73.0* | -4.0
O=C(Nc1ccc(F)cc1)N1CCC2(CC1)Nc1cc(F)ccc1-n1cccc12 | 47.8 | 0.2
CC(C)C(=O)N1CCc2ccc(NS(=O)(=O)Cc3ccc(Cl)cc3)cc2C1 | -1.4 | 93.7*
COc1ccccc1CCC(=O)N1CCn2c(C)nnc2C1 | -12.8 | 0.6
CCC(CC)C(=O)N1CCN(c2ccc(F)cc2)CC1 | 0.3 | -1.6
O=C(NCCc1c[nH]c2ccccc12)c1csc(NS(=O)(=O)c2cccs2)n1 | -10.1 | -12.8
N#C/C(=C\c1ccc(O)c(O)c1)c1nc(-c2cccc([N+](=O)[O-])c2)cs1 | 66.4* | 1.0
CC(O)(CNC(=O)Cc1ccc(F)cc1)C1CC1 (stereo unspecified) | -17.4 | 0.0
COc1ccc(NC(=O)C2CCN(C(=O)c3ccc(F)cc3)CC2)c(OC)c1 | 3.2 | 3.3
CCc1ccc(CN2CCc3nc(N4CCN(CC)CC4)ncc3C2)cc1 | 33.7 | -0.2
OCCOCCNc1ncnc2c1c(-c1ccccc1)cn2-c1cccc(C(F)(F)F)c1 | 23.0 | 0.0
CC1=NN(C(=O)c2ccc(Cl)cc2)C(O)(c2ccc(Cl)cc2)C1 (stereo unspecified) | 67.0* | 2.4
CCOC(=O)c1ccc(-n2sccc2=O)cc1 | x | 95.6*
CCOc1ccc(CN2CCc3nc(Nc4cccc(OC)c4)ncc3C2)cc1 | 20.0 | -11.9
COc1ccc(Br)cc1/C=C1/SC(=Nc2ccccc2)NC1=O | 19.0 | -2.9
Cc1ccc(Cl)cc1NC(=O)N1CCC2(CC1)Nc1cc(F)ccc1-n1cccc12 | 29.4 | 0.1
O=C1c2ccccc2-c2onc3c(Br)cc(O)c1c23 | 58.0* | -3.4
O=C(NCc1cccs1)c1nn2c(c1Cl)NC(c1ccccc1)CC2C(F)(F)F (stereo unspecified) | 16.0 | 6.1
CC1(C(=O)NCc2ccc(F)cc2)CCCN(S(=O)(=O)c2ccccc2Cl)C1 (stereo unspecified) | 1.0 | 1.5
CCOc1cc(/C=C(\C#N)c2nc3ccccc3s2)ccc1O | 56.0* | -4.6
COc1ccc(N2CCC(CNS(=O)(=O)c3cccc(C(F)(F)F)c3)C2)cc1 (stereo unspecified) | 73.0* | -11.9
COc1ccc(C(=O)C=Cc2ccc(OC)c(OC)c2)c(O)c1 | 50.1* | -3.1
CCOC(=O)c1ccc(Cl)c(NC(=S)NN)c1 | x | -11.3
SMILES | mHTT CaM bind | Pf apPOL inh
O=C(c1cc(C(F)(F)F)cc(C(F)(F)F)c1)c1ccccc1C(=O)N1CCOCC1 | x | -1.7
Cc1onc(-c2c(Cl)cccc2Cl)c1C(=O)Nc1ccccc1Br | -25.4 | -4.0
O=c1oc2c(-c3ccc(Br)cc3)cc(O)cc2s1 | 34.0 | 5.3
Cc1nnc2ccc(-c3noc(Cc4ccc(F)cc4)n3)cn12 | -4.6 | -1.8
O=C1N=C(N2CCCC2)S/C1=C/c1ccc(Cl)cc1 | 3.0 | -4.2
O=C(CSc1nnc(-c2ccco2)o1)Nc1cccc([N+](=O)[O-])c1 | -5.8 | -3.3
O=C(Nc1cccc(NC(=O)c2ccncc2)c1)c1ccncc1 | 0.1 | 99.3*
COc1cc(-c2cc3ccccn3c2)cc(OC)c1OC | 61.0* | -0.3
COc1ccc(Br)c(C(=O)NCC2(c3ccc(F)cc3)CCOCC2)c1 | -18.4 | -3.9
O=C1OCCN1C(=O)[C@H]1[C@H](c2ccc([N+](=O)[O-])cc2)C(c2cccc(Cl)c2)=NN1c1ccccc1 | 55.2* | -1.4
O=C1CC(c2ccccc2Cl)CC2=C1C(c1coc3ccccc3c1=O)Nc1ccccc1N2 (stereo unspecified) | 26.0 | 10.2
COc1cc(/C=C2\NC(=O)NC2=O)cc(Br)c1O | 13.0 | -4.0
CC1=Nc2ccccc2C1=Cc1c(O)n(-c2ccc(Cl)cc2)c(=O)[nH]c1=O | 15.0 | -2.4
COc1ccc(CNC(=O)C2c3ccccc3CC(=O)N2Cc2ccccc2)cc1OC (stereo unspecified) | 3.4 | 0.6
CS(=O)(=O)N(Cc1ccccc1Cl)c1ccc(C(=O)Nc2ccc3c(c2)OCO3)cc1 | 14.2 | 0.7
N#CC(=CNc1cc(C(F)(F)F)cc(C(F)(F)F)c1)S(=O)(=O)Cc1ccc(Cl)cc1 | x | -3.2
COc1cc(/C=C2\C(=O)NN(c3ccc(C)c(Cl)c3)C2=O)cc(OC)c1OC | 33.0 | -4.1
Cc1ccccc1-n1nc2c(c1NC(=O)c1ccc(Cl)c([N+](=O)[O-])c1)CSC2 | 56.0* | -5.5
COc1cc(CN2CCN(Cc3cccc(OC)c3OC)CC2)c([N+](=O)[O-])cc1OC | 4.0 | 0.5
